The full ranking holds about 8,300 sequences; the median of “log2 fold change of degron read counts, EGFP-low vs EGFP+ sorted cells (limma voom), compound-induced degradation” is about -1.1, and the highest 2% start at about 3.2. The full list was thinned out, with the highest values kept by preference.
T1: CRBN, Q96SW2
T1 chain: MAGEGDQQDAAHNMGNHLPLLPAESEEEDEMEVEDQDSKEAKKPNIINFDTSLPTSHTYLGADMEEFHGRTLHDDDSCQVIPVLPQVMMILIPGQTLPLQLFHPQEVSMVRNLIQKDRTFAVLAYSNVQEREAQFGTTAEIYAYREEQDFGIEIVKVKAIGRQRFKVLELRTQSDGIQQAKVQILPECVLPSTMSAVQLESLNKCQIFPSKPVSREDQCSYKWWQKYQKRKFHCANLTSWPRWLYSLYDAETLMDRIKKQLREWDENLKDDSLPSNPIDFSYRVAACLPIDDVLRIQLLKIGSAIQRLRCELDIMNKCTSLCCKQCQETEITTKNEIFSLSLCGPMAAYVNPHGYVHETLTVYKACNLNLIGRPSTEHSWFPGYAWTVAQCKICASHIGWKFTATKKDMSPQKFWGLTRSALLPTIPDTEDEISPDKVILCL

B1: 46F_47D_49P_50I_52G_53H_54F_55F_67L_, Q9UKT9 (peptide)
chain: FDCPICGHFFTQKGNLLRHIKL
B2: 46F_47I_49D_50V_52G_53A_54W_55F_67L_, Q9UKT9 (peptide)
chain: FICDVCGAWFTQKGNLLRHIKL
B3: 46F_47M_49P_50Q_52G_53A_54R_55F_67L_, Q9UKT9 (peptide)
chain: FMCPQCGARFTQKGNLLRHIKL
B4: 46F_47G_49N_50V_52G_53A_54E_55F_67L_, Q9UKT9 (peptide)
chain: FGCNVCGAEFTQKGNLLRHIKL
B5: 46F_47T_49N_50Q_52G_53R_54V_55F_67L_, Q9UKT9 (peptide)
chain: FTCNQCGRVFTQKGNLLRHIKL
B6: 46F_47V_49P_50V_52G_53A_54P_55F_67L_, Q9UKT9 (peptide)
chain: FVCPVCGAPFTQKGNLLRHIKL
B7: 46F_47N_49D_50V_52G_53A_54P_55F_67L_, Q9UKT9 (peptide)
chain: FNCDVCGAPFTQKGNLLRHIKL
B8: 46F_47M_49P_50V_52G_53A_54P_55F_67L_, Q9UKT9 (peptide)
chain: FMCPVCGAPFTQKGNLLRHIKL
B9: 46F_47Y_49N_50V_52G_53A_54P_55F_67L_, Q9UKT9 (peptide)
chain: FYCNVCGAPFTQKGNLLRHIKL
B10: 46F_47N_49P_50V_52G_53A_54P_55F_67L_, Q9UKT9 (peptide)
chain: FNCPVCGAPFTQKGNLLRHIKL
B11: 46F_47Y_49D_50V_52G_53A_54P_55F_67L_, Q9UKT9 (peptide)
chain: FYCDVCGAPFTQKGNLLRHIKL
B12: 46F_47T_49P_50V_52G_53A_54P_55F_67L_, Q9UKT9 (peptide)
chain: FTCPVCGAPFTQKGNLLRHIKL
B13: 46F_47W_49P_50V_52G_53A_54P_55F_67L_, Q9UKT9 (peptide)
chain: FWCPVCGAPFTQKGNLLRHIKL
B14: 46F_47H_49P_50V_52G_53A_54P_55F_67L_, Q9UKT9 (peptide)
chain: FHCPVCGAPFTQKGNLLRHIKL
B15: 46F_47N_49N_50V_52G_53A_54P_55F_67L_, Q9UKT9 (peptide)
chain: FNCNVCGAPFTQKGNLLRHIKL
B16: 46F_47Y_49P_50V_52G_53A_54P_55F_67L_, Q9UKT9 (peptide)
chain: FYCPVCGAPFTQKGNLLRHIKL
B17: 46F_47E_49P_50V_52G_53A_54P_55F_67L_, Q9UKT9 (peptide)
chain: FECPVCGAPFTQKGNLLRHIKL
B18: 46F_47C_49D_50I_52G_53A_54F_55F_67L_, Q9UKT9 (peptide)
chain: FCCDICGAFFTQKGNLLRHIKL

Biological target: T1, CRBN, Q96SW2
Test: log2 fold change of degron read counts, EGFP-low vs EGFP+ sorted cells (limma voom), compound-induced degradation; higher = more compound-induced degradation of the degron-EGFP fusion; degrons are variants of IKZF1/3 zinc finger 2; compound dose not given here
Details: Jurkat, 18 h
[1] = compound: compound 19 (5-tert-butyl-thalidomide)
[2] = compound: compound 22 (5-morpholino-thalidomide)
[3] = compound: compound 33 (diphenyl IMiD analogue)
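Note: pooled lentiviral library of zinc finger degron-EGFP fusions in mCherry-positive Jurkat cells, FACS-sorted after compound exposure, with degron abundance counted by next-generation sequencing.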

Row | Sequence | log2 fold change of degron read counts [1] | log2 fold change of degron read counts [2] | log2 fold change of degron read counts [3] | log2 fold change of degron read counts (compound: thalidomide)
1 | B1 | -1.89 | -2.22 | -1.79 | -1.75
2 | B2 | -2.55 | -1.74 | -0.491 | -1.83
3 | B3 | -1.45 | -1.19 | 0.32 | -0.605
4 | B4 | -2.62 | -1.85 | -0.606 | -0.925
5 | B5 | -2.75 | -3.29 | -2.33 | -2.08
6 | B6 | 1.79 | 3.33 | 2.13 | 3.19
7 | B7 | 0.937 | -0.417 | -1.71 | -1.34
8 | B8 | 2.53 | 3.59 | 3.09 | 2.96
9 | B9 | 2.95 | 2.35 | 1.69 | -0.11
10 | B10 | 3.41 | 2.62 | 1.33 | 2.25
11 | B11 | 3.09 | 2.39 | 1.86 | -0.588
12 | B12 | 1.88 | 3.16 | 2.41 | 3.03
13 | B13 | 3.23 | 2.92 | 2.67 | 1.06
14 | B14 | 3.2 | 2.86 | 2.5 | 1.82
15 | B15 | 1 | -0.317 | -0.912 | -0.29
16 | B16 | 3.48 | 3.24 | 2.82 | 1.62
17 | B17 | 1.88 | -0.29 | 1.64 | 2.65
18 | B18 | -0.849 | -1.43 | -0.311 | -2.26

Reference: the supplement of paper PMC12645437, “Orthogonal IMiD-Degron Pairs Induce Selective Protein Degradation in Cells” (ACS Chemical Biology, 2025)
